TDP1 block: qHTS Assay for Inhibitors of Tyrosyl-DNA Phosphodiesterase (TDP1) | Tyrosyl-DNA phosphodiesterase 1 (Homo sapiens), Q9NUW8 | recombinant TDP1, AlphaScreen DNA substrate cleavage | Potency, µM (titrated, usually from 130 µM), without a hit: top-dose activity change, negative = inhibition, actives largely listed as inhibitors | 0.28% of 350,000 active; also: nearly all actives have a fitted effect of over 40% in size
Target sequence (Q9NUW8 whole entry, looked up): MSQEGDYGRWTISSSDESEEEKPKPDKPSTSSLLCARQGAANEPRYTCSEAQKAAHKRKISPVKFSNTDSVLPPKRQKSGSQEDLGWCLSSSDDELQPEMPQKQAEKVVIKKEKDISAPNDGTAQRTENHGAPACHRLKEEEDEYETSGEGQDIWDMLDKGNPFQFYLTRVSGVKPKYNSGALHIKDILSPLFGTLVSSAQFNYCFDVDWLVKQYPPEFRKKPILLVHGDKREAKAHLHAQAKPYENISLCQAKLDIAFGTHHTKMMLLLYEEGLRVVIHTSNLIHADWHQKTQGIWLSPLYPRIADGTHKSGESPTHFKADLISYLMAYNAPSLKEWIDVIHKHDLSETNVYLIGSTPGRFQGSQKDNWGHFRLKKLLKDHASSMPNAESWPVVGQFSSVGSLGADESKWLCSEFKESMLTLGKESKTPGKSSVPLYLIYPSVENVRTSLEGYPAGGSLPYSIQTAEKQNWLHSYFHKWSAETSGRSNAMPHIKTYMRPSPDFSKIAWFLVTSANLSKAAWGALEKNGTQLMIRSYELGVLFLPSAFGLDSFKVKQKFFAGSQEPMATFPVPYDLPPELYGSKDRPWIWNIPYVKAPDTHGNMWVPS
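E. coli-derived human Tdp1, 1 nM final. Cpd preinc 15 min RT; substrate 15 nM final, 5 min RT; AS bead mix 10 ug/ml final, 10 min RT. Signal loss = tyrosine-FITC cleavage. No-enzyme wells = max signal.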
Gal4-VP16 FLuc: VP16 counterscreen qHTS for inhibitors of ROR gamma transcriptional activity; Drosophila S2 Gal4-VP16 UAS-luciferase, luminescence, 20 h; Potency, µM (highest dose often 53.6 µM), inactives show top-dose activity, negative = inhibition, most hits filed as inhibitors; 3.5% of 310,000 active;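 also: Gal4-VP16 expression switched on by copper sulfate through the metallothionein promoter; nearly all actives have a fitted effect of over 50% in size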
TDP1 cell noCPT: qHTS for Inhibitors of human tyrosyl-DNA phosphodiesterase 1 (TDP1): qHTS in cells in absence of CPT; DT40 Tdp1-/- hTDP1 cells, no CPT, ATP luminescence, 48 h; Potency, µM (titrated, usually from 46.2 µM), for the others: top-dose activity change, negative = growth inhibition, hits mostly inhibitors; 15% of 420,000 active; AID 686978, 2013; also: nearly all actives have a fitted effect of over 55% in size
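A cellular qHTS used chicken DT40 cells lacking endogenous Tdp1 but carrying stably transfected human TDP1. Compounds were applied without camptothecin, and cell growth kinetics were judged by ATP-dependent luminescence after ≥48 hr.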
RORg inh: qHTS for inhibitors of ROR gamma transcriptional activity. Potency, µM (series often up to 53.6 µM), for inactives: top-dose activity change, negative = inhibition, usual class: inhibitors. AID 2551, 2010. 5.4% of 310,000 active. Nuclear receptor ROR-gamma (Mus musculus), P51450. Drosophila S2 Gal4-RORgamma UAS-luciferase reporter, 20 h; also: nearly all actives have a fitted effect of over 60% in size
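Luminescence from a UAS-regulated Photinus luciferase reporter in stably transfected Drosophila Schneider cells is measured; decreased signal marks ROR gamma inhibition. Fusion expression is induced by 700 uM copper sulfate for 20 hr.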
DT40 TDP1 CPT: qHTS for Inhibitors of human tyrosyl-DNA phosphodiesterase 1 (TDP1): qHTS in cells in presence of CPT; chicken DT40 Tdp1-/-;hTDP1 cells + 20 nM CPT, ATP luminescence, 48 h; Potency, µM (highest dose often 46.2 µM), without a hit: at the top dose activity change, negative = growth inhibition, most hits filed as inhibitors; 12% of 420,000 active; AID 686979, 2013; also: nearly all actives have a fitted effect of over 55% in size
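Cell growth measured by CellTiter-Glo luminescence after a minimum 48 h, 37 C compound exposure with 20 nM CPT in Tdp1-knockout DT40 cells stably expressing hTDP1, seeded 400/well; qHTS titration format.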
The depositor's hits bear a star; ? = inconclusive; nt = not tested or not shown; [ ] = another dose, or the depositor's remark. An excerpt weighted towards active compounds, which were near 19% of everything screened. Calls follow the shape of the dose curve; as a rule, active = well fitted curve in the direction sought with a large enough effect; inconclusive = small, poorly fitted or top-dose-only effect, or another doubt; inactive = no such curve, though single readings can be large; an effect the other way counts as inactive or inconclusive. % is scaled to controls: 0 for no effect and ±100 for the full control effect; potency is read from the fitted curve at half-maximal effect.

SMILES	TDP1 block	Gal4-VP16 FLuc	TDP1 cell noCPT	RORg inh	DT40 TDP1 CPT
COc1cc(C(=O)NC2CCN(CC(=O)NC3CCCCC3)CC2)cc(OC)c1OC	-15.2%[0.0935 µM]	16.2%	-12.0%	-1.1%	-6.7%
Cc1cc(C(=O)NCc2ccc(Cl)cc2)c2c(C)nn(-c3ccccc3)c2n1	-2.8%	nt	-16.5%	nt	-2.3%
COc1ccc(C(=O)/C=C/c2ccc(OC(=O)c3cc(OC)c(OC)c(OC)c3)cc2)cc1	7.2%	7.08µM*	20.6µM*	1.78µM*	?
CCNC(=O)C1(C)CCCN(Cc2cc(-c3ccccc3)n(C)n2)C1 (stereo unspecified)	nt	nt	-19.0%	nt	?
O=C(NCCCN=C1NS(=O)(=O)c2ccccc21)c1ccc(S(=O)(=O)N2CCCCC2)cc1	-2.2%	-11.6%	?	-18.5%	?
COc1cc2c(c(OCC(=O)NC(C)C)c1)C(=O)O[C@@H](C)CCCC(=O)CCCCC2	nt	12.8%	?	17.7%	?
O=C(NCC1CC1)[C@]1(C(F)(F)F)C[C@H](CCC2CCCCC2)CCCO1	-2.6%	-15.4%	23.1µM*	-0.9%	?
Cc1nn(C)c(C)c1NS(=O)(=O)c1ccc(N2CCCC2=O)cc1	-2.6%	?	16.4µM*	?	18.4µM*
COc1cccc(NC(=O)CN(C)C(=O)c2ccc3c(c2)S(=O)(=O)N=C2CCCCCN23)c1	nt	nt	-20.9%	nt	-5.2%
CC(=O)NC(CC(=O)NNC(=O)COc1c(C)cccc1C)c1ccccc1 (stereo unspecified)	-0.3%	nt	-0.8%	nt	-1.2%
CCN(CC)C(=O)CSc1nc2ncc(Br)cc2[nH]1	2.0%	6.9%	4.3%	?	-110.4%
Cc1ccc2occ(CC(=O)Nc3ccc(S(=O)(=O)N4CCCC(C)C4)cc3)c2c1 (stereo unspecified)	0.0%	nt	?	nt	?
C[C@]12CC[C@@H]3c4ccc(O)cc4CC[C@H]3[C@@H]1CC[C@@H]2OC(=O)CCC(=O)O	5.5%	-3.1%	1.4%	-7.9%	0.731µM*
COc1ccc2[nH]c3c(c2c1)CCN1C(=O)C(CC(=O)NCCCN(C)C)C[C@H](C(=O)N(C(C)C)C(C)C)[C@@]31C (stereo partly specified)	1.6%[56.1 µM]	nt	-6.5%	nt	-2.5%
Cn1c(=O)c2c(nc(NCCc3ccccc3)n2Cc2ccc(Cl)c(Cl)c2)n(C)c1=O	nt	nt	6.51µM*	nt	?
COC(=O)C1=C(NC(=O)c2ccc(C)c(C)c2)CCS1	1.5%	2.5%	?	18.2%	-3.4%
COc1ncccc1-c1nnn(-c2ccc(Cl)c(Cl)c2)n1	1.3%	-8.7%	-16.0%	-1.8%	-13.7%
COc1ccc(-c2cc(C(=O)c3c(N)n(C)c(=O)n(C)c3=O)c3ccccc3n2)cc1	3.7%	11.2µM*	?	14.1µM*	-27.9%
O=S(=O)(Oc1ccccc1N1CCCCC1)c1ccccc1	2.9%	-2.0%	?	11.4%	-6.7%
COc1ccc2sc(-c3ccc(S(C)(=O)=O)cc3)c(-c3ccc4c(c3)OCCO4)c2c1	2.1%	nt	?	nt	?
Cn1c(=O)c(C=Nc2ccccc2)c(O)c2ccccc21	-1.3%	4.7%	nt	11.3%	nt
Cc1cc(C)c(S(=O)(=O)N2CCCCC2CCNC(=O)C(=O)NCc2cccnc2)c(C)c1 (stereo unspecified)	-3.8%	nt	?	nt	11.6µM*
CCOc1ccc(CCNC(=O)c2ccc(OCc3c(C)noc3C)cc2)cc1OCC	3.1%	nt	20.6µM*	nt	25.9µM*
CN(C)c1ccc(/C=N/OC(=O)Nc2ccccc2Cl)cc1	0.0%	-7.1%	14.6µM*	-41.6%	8.2µM*
Cc1cccc(CNc2ncnc3ccc(-c4cccnc4)cc23)c1	0.0%	-26.8%	18.4µM*	-11.9%	11.6µM*
SMILES	TDP1 block	Gal4-VP16 FLuc	TDP1 cell noCPT	RORg inh	DT40 TDP1 CPT
Fc1ccc(-c2nnn(Cc3nc4ccccc4s3)n2)cc1	-9.4%	2.0%	-1.7%	3.1%	5.1%
O=C(CCl)c1ccc2[nH]c(=O)oc2c1	0.0%	3.0%	3.26µM*	-2.4%	2.59µM*
COc1cccc(CCNC(=O)c2c(O)nc3c(C)cccn3c2=O)c1	1.0%	nt	?	nt	18.4µM*
O=C(Nc1ccc(F)cc1)C1CCCN(c2ncnc3c2nc2n3CCCCC2)C1 (stereo unspecified)	-5.7%	nt	11.6µM*	nt	13µM*
O=C(NN=C1CCCC1)c1cc(O)cc(O)c1	17.8µM*	-8.9%	-1.7%	1.1%	8.9%
COc1ccc(CN(C)Cc2c(O)ccc3cc(Br)ccc23)cc1OC	2.0%	?	?	-8.5%	-27.5%
Cc1ccc(-c2ccnc(-c3ccc(O)cc3)n2)cc1	5.0%	-9.9%	-21.9%	-31.2%	?
CCC(=O)N(CC)c1nc(-c2cc(OC)ccc2OC)cs1	2.4%	-19.7%	?	?	?
O=C(c1ccccc1F)N1CCN(c2cnn(-c3cccc(Cl)c3)c(=O)c2Cl)CC1	-2.7%	?	20.6µM*	25.3%	?
CC(=O)N1CC(=O)N(OCc2ccccc2)C1c1ccc(Cl)cc1Cl (stereo unspecified)	3.4%	6.1%	-3.5%	-5.9%	-29.8%
Cc1nnc(N/N=C/c2ccccc2O)n1N	5.0%	?	3.9%	1.26µM*	-16.7%
COc1ccc(CCNC(=O)C(=O)NCC(c2cccnc2)N2CCN(c3ccccc3)CC2)cc1 (stereo unspecified)	5.2%	nt	18.4µM*	nt	23.1µM*
Fc1ccc(CSc2ccc3nnc(-c4cccnc4)n3n2)cc1	2.4%	-11.3%	16.4µM*	-15.2%	16.4µM*
O=C(/C=C/c1ccc2c(c1)OCO2)c1ccccn1	8.7%	?	18.4µM*	?	23.1µM*
OC(c1cc(-c2ccc(C(F)(F)F)cc2)nc(C(F)(F)F)c1)C1CCCCN1 (stereo unspecified)	-3.8%	22.4µM*	6.51µM*	?	1.64µM*
Cc1cccc(-n2ncc3c(Nc4ccc(F)cc4)ncnc32)c1	3.1%	11.2µM*	?	-13.4%	?
CC(=O)Nc1cccc(-c2ccnc3c2CC(C(=O)NCc2cccc(Cl)c2)O3)c1 (stereo unspecified)	nt	nt	4.11µM*	nt	3.26µM*
CO[C@H]1COC(=O)C/C=C\[C@H](C)[C@@H](OC)COC(=O)[C@H](Cc2ccccc2)NC(=O)C/C=C\[C@@H]1C	6.9%[21 µM]	0.4%[10 µM]	nt	-8.6%[10 µM]	nt
Cc1cccc(N2CCN(C(=O)CCc3nnc4n(CC(C)C)c(=O)c5ccccc5n34)CC2)c1C	-3.9%	nt	?	nt	-21.4%
Cc1cc(NC(=S)N(CCN2CCCCC2)Cc2ccco2)ccc1Cl	6.1%	?	?	?	?

High-throughput results from PubChem.
